SARS 3CLpro inh = SARS-CoV 3CLpro protease inhibition; recombinant SARS-CoV 3CLpro, quenched FRET peptide cleavage; inhibition, % at 6 µM; 290,000 compounds, 0.14% hits; AID 1706; in the data active = inhibition above about 12%
RecA intein inh = Mtb RecA intein splicing inhibition; P9WHJ3; cell-free RecA intein splicing, fluorescence; inhibition, % (concentration not given with the values); 290,000 compounds, 0.75% hits; AID 2221; in the data active = inhibition above about 30%;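 also: 0% = vehicle wells and 100% = reference inhibitor control wells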
Target sequence (P9WHJ3 whole entry, looked up): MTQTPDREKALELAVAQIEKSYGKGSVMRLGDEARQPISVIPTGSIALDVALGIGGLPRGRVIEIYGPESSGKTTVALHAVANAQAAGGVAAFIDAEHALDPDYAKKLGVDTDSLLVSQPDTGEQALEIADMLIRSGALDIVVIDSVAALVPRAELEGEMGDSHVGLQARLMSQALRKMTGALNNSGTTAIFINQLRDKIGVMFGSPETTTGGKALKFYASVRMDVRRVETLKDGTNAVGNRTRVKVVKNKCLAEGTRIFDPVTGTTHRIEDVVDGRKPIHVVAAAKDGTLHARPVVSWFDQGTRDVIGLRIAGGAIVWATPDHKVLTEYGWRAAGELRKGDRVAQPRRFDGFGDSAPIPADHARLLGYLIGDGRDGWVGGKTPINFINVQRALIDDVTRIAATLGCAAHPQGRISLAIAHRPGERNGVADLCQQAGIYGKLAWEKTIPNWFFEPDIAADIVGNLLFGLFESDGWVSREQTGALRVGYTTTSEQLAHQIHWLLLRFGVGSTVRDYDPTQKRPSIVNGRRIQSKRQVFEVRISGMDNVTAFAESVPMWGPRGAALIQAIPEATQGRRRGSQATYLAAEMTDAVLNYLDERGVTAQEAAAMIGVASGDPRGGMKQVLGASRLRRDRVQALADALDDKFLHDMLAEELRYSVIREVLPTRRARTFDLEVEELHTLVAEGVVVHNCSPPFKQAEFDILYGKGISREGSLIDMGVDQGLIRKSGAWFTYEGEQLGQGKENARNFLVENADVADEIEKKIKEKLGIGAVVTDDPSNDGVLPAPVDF
CCHF vOTU inh = CCHFV vOTU protease inhibition. Pep-AMC fluorescence. inhibition, % at 11.5 µM. 370,000 compounds, 0.55% hits. AID 651958; in the data active = inhibition above about 30%; also: 0% = vehicle wells with enzyme and 100% = no enzyme wells
PriA SSB inh = inhibitors of Klebsiella pneumoniae PriA binding to SSB C-terminal tail; AlphaScreen SSBct-PriA binding, biotinylated peptide; inhibition, % at 33 µM; 430,000 compounds, 0.6% hits; in the data active = inhibition mostly above about 37%, no sharp cut-off; inactive = mostly below about 20%;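 also: plate controls were negative control peptide for no effect and reference peptide for full effect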
DUSP3 inh = DUSP3 (human) phosphatase inhibition; 290,000 compounds, 0.52% hits; inhibition, % at 13.3 µM; recombinant VHR phosphatase, pNPP absorbance; in the data active = inhibition above about 50%
* marks the source's active call; other numbers are inactive results; · = no result given; ! = a repeat was not active. Rows were chosen to be rich in hits. Some 1.7% of all compounds tested hit in one or more screens of this group.

SMILES	SARS 3CLpro inh	RecA intein inh	CCHF vOTU inh	PriA SSB inh	DUSP3 inh
COC(=O)[C@@H]1C[C@H]2CC[C@H](O)C[C@H]2N1Cc1ccc(C(C)(C)C)cc1	·	-3	13	101*	19
CCOC(=O)c1ccc(NC(=O)CN2C(=O)CSCC2=O)cc1	11	2	7	-11	7
COc1ccc2cc(C(=O)C3CCCN(Cc4cnc(N5CCOCC5)s4)C3)ccc2c1 (centres undefined)	3	1	-10	10	52*
O=C(CCNc1ccc(Cc2ccncc2)cc1)c1ccc([N+](=O)[O-])cc1	2	8	10	47*	-8
O=c1c(N2CCN(c3ccccc3Cl)CC2)csc2ccc(Br)cc12	·	·	·	6	·
O=[N+]([O-])c1cc(S(=O)(=O)c2ccc(N3CCCCC3)c([N+](=O)[O-])c2)ccc1N1CCCCC1	1	3	7	42*	-5
CC(=O)c1c[nH]c(C(=O)NCc2cccc(C(F)(F)F)c2)c1	-9	1	-5	-11	53*
CCCCCCCCCn1cc(C(C)=O)c(=O)[nH]c1=O	-1	2	23	-20	50*
Cn1c(C(=O)c2ccccc2)nc2ccccc21	1	2	1	-16	6
CCn1nc(NS(=O)(=O)c2ccccc2)c2cc3ccc(C)cc3nc21	2	2	20	9	27
O=C1c2cc([N+](=O)[O-])ccc2-c2ncccc21	7	46*	2	12	4
NC(=S)n1[nH]c(-c2ccc([N+](=O)[O-])cc2)c(N=Nc2cccc([N+](=O)[O-])c2)c1=O	-3	·	2	19	81*
COCCN(Cc1ccco1)C(=O)C1CCCN(c2ncnc3c2nc2n3CCCCC2)C1 (centres undefined)	-11	1	5	8	52*
CC(C(=O)O)N(C(=O)c1ccccc1)c1ccc(F)cc1 (centres undefined)	3	8	4	-15	53*
Cc1ccc(S(=O)(=O)N2CCCc3cc(NS(=O)(=O)c4ccc5c(c4)CCCC5)ccc32)cc1	·	·	·	3	·
COc1ccc(N2CCCS2(=O)=O)cc1NC(=O)C(=O)NCCN1CCOCC1	·	·	·	-35	·
CCn1c(C)cc2c(c1=O)C(c1ccc3c(c1)OCO3)C(C#N)=C(N)O2 (centres undefined)	2	0	-7	-9	13
OC(COc1ccc(C23CC4CC(CC(C4)C2)C3)cc1)C[N+]1(Cc2ccccc2)CCOCC1 (centres undefined)	·	·	·	45*	·
Cc1cc2cc(CNC(=O)Nc3c[nH]c4ccccc34)ccc2[nH]1	·	·	·	33*	·
Cc1cc(NC(=O)CSc2nnc(CNC(=O)c3c(F)cccc3F)o2)no1	6	3	12	10	53*
COc1ccc(NC(=O)N2c3ccccc3C(C)=CC2(C)C)cc1	1	5	2	11	-3
CN(Cc1ccccc1)C(CNS(=O)(=O)c1ccccc1)c1ccccc1 (centres undefined)	·	·	4	·	·
Cc1cccc(-c2ccc(C=Nc3c(C)n(C)n(-c4ccccc4)c3=O)o2)c1	-5	-3	20	50*	21
CCC1CCCCN1CC(=O)c1c(C)[nH]c2cc(C)ccc12 (centres undefined)	4	-1	4	-10	52*
Cc1ccc([C@@H]2CC=C(C(=O)O)[C@H](c3ccc(F)cc3)N2S(=O)(=O)c2ccc(C)cc2)cc1	·	·	17	8	·
SMILES	SARS 3CLpro inh	RecA intein inh	CCHF vOTU inh	PriA SSB inh	DUSP3 inh
COc1ccc(NC(=O)CSc2nc3ccccc3n2-c2ccccc2)c([N+](=O)[O-])c1	3	14	18	42*	5
COc1ccccc1-c1nc(C#N)c(N2CCN(c3ccccc3)CC2)o1	0	12	-4	51*	8
O=C(CSc1ccc(-c2ccc(-n3ccnc3)cc2)nn1)N1CCc2ccccc21	·	·	·	1	·
Cc1cc([N+](=O)[O-])cc([N+](=O)[O-])c1NCC(C)C	2	-6	2	44*	3
Cc1cccc2sc(N(CCCn3ccnc3)C(=O)c3ccco3)nc12	·	·	·	45*	·
O=[N+]([O-])c1ccc(CP(=O)(c2ccccc2)c2ccccc2)cc1	-5	4	7	-3	56*
Cc1cccc(OCCNc2cc(N3CCN(C)CC3)ccc2[N+](=O)[O-])c1	5	-4	-7	6	-1
Cc1ccc(Cn2c(=O)oc3ccccc32)cc1	-2	2	2	-7	16
COc1ccc(CCC(=O)NCCn2ncc3c(NCc4ccc(F)cc4)ncnc32)cc1	·	·	·	4	·
O=Cc1ccc2cccnc2n1	-5	1	-16	-4	-12
O=C(CN1CC(=O)Oc2ccccc21)OCC(=O)c1ccc(F)cc1	3	2	3	77*	-6
CCOc1ccc(OCC(=O)N2CCN(c3nccn3-c3ccc(C)cc3)CC2)cc1	·	·	·	60*	·
Nc1ccc(C=C2C=Cc3ccccc32)cc1	·	·	17	18	·
CN(Cc1ccco1)C(=O)C1CCCN(c2ncnc3c2nc2n3CCCCC2)C1 (centres undefined)	-1	-6	5	-3	27
Cc1cc(NC(=O)c2ccc3nccnc3c2)no1	·	·	·	-6	·
O=C1NC2(CCCCC2)Cc2ccccc21	0	0	-2	-6	8
c1ccc2c(c1)ccc1cccnc12	·	·	·	29	·

Compound activity from PubChem BioAssay.
